Data published in PubChem BioAssay (Tox21).
Records with an inconclusive call do not appear. Activity calls are given as the source filed them. Unless noted, calls follow the shape of the dose curve; as a rule, active = well fitted curve in the direction sought with a large enough effect in the repeat runs; inconclusive = weak or mixed curves; inactive = no such curve, though single readings can be large; an effect the other way counts as inactive or inconclusive.

Assays:
[1] = qHTS assay to identify small molecule antagonists of the estrogen related receptor (ERR) signaling pathway - cell viability counter screen (AID 1224818);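 also: series mostly up to about 46 µM; viability measured after 17.5 h of compound exposure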
Outline: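 ERR reporter cells plated 6 h at 37 C/5% CO2, then compounds in DMSO pin-transferred and incubated 17.5 h at 37 C. Viability read as CellTiter-Fluor fluorescence after 30 min at 37 C.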

[2] = qHTS assay to identify small molecule antagonists of the estrogen related receptor (ERR) signaling pathway (AID 1224819;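 also: luminescence from an ERR-driven luciferase reporter measured with One-Glo reagent; series mostly up to about 46 µM; nearly all actives have a fitted effect of over 50% in size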)
Outline: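 ERR reporter cells were plated at 2,000 cells/well and left 6 h at 37 C/5% CO2 before pin-tool transfer of compounds in DMSO. After 18 h at 37 C, One-Glo was added and luminescence was read 30 min later at room temperature.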

[3] = test system: estrogen-related receptor alpha (ERRalpha) with PGC-1alpha coactivator, human; test: qHTS assay to identify small molecule antagonists of the estrogen related receptor signaling pathway with the pleiotropic PPARgamma coactivator (PGC) (AID 1224821; calls by dose curve;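 also: series mostly up to about 46 µM; lower luminescence signal means antagonism of PGC/ERR signalling; nearly all actives have a fitted effect of over 50% in size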)
Outline: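 Quantitative HTS for antagonism: PGC/ERR cells received compounds after 6 h attachment and were incubated 18 h at 37 C, with luminescence (One-Glo) as the endpoint.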

[4] = qHTS assay to identify small molecule antagonists of the estrogen related receptor signaling pathway with the pleiotropic PPARgamma coactivator (PGC) cell viability counter screen (AID 1224822; also: series mostly up to about 46 µM)
Outline: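 PGC/ERR cells were seeded at 2,000 cells/well, rested 6 h at 37 C/5% CO2, then given compounds in DMSO by pin tool and incubated 17.5 h at 37 C. Viability came from CellTiter-Fluor fluorescence after 30 min.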

[5] = qHTS assay to identify small molecule agonists of the estrogen related receptor signaling pathway with the pleiotropic PPARgamma coactivator (PGC) (AID 1224823)
Outline: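 Cell-based luciferase assay in the NTP-supplied PGC/ERR line, 2,000 cells/well; 18 h compound exposure at 37 C, luminescence after One-Glo.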

Measured: Potency

NCc1cc(=O)[nH]o1
not listed: [5]
inactive: all other assays above

CC(Cc1ccc(OCC(=O)O)cc1)NCC(O)c1cccc(Cl)c1 (stereo not drawn)
not listed: [5]
inactive: all other assays above

O=c1ccc2[nH]cc(C3=CCNCC3)c2[nH]1
inactive: all assays above
